In the supplement of paper PMC7726561:
Whole data set: some 1,400 sequences, median “thermal melting temperature (Tm) of peptide-HLA complex” near 60, cut for the lowest 2% near 45. Only a selection was taken, and the lowest values are over-represented in it overall.

target: HLA-B*07:02; experiment: thermal melting temperature (Tm) of peptide-HLA complex; higher = more thermostable pHLA complex; details: C1R-B*07:02
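Also: lysates heated 10 min at 37–73 °C, complexes pulled down with pan-HLA I antibody, peptide signal by DIA-MS relative to 37 °C, Tm where half the complex is unfolded.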

Going from FPNIPGKSL to APRWLEEEAAL, the thermal melting temperature rises from 62 °C to 62.7 °C.

Compared with IPIGGGTSV, SPASFLRSL is lower in thermal melting temperature: 41.6 °C for the first, 40.6 °C for the second.

Going from SPASRSISL to QPASFAVSL, the thermal melting temperature rises from 61 °C to 62.8 °C.

Going from NPRLNILDTL to GPIYPGHGM, the thermal melting temperature rises from 51.2 °C to 59.2 °C.

Going from YPRMQVTVF to APKSPSSEWL, the thermal melting temperature falls from 61.9 °C to 51.9 °C.

Compared with YPRAQLEVSAL, APAPPTTTTI is lower in thermal melting temperature: 61.5 °C for the first, 61 °C for the second.

Going from VPMPLPTVL to RPALPSTQQL, the thermal melting temperature falls from 62.6 °C to 57.6 °C.

Going from APDKHHITPLL to TPMPKDVRQSL, the thermal melting temperature rises from 43.7 °C to 44.5 °C.

First: KPHLPSVTYL
Second: NVKKVSLEL
The thermal melting temperature of the first is higher: 60.8 °C for the first, 44.3 °C for the second.

Going from APAGLPRETL to IPDHFRPPL, the thermal melting temperature rises from 58.1 °C to 60.4 °C.

First: VIRELSRAL
Second: KPINVRVTTM
The thermal melting temperature of the first is lower: 45.3 °C for the first, 56 °C for the second.

Going from RPIESPGGSVL to LPGISREAL, the thermal melting temperature falls from 45.3 °C to 41.3 °C.

Going from SPRDPVLTL to QPRDPSSTL, the thermal melting temperature falls from 64.4 °C to 43.5 °C.

Compared with LPSKPSSTL, SPRFPAQYL is higher in thermal melting temperature: 58.1 °C for the first, 62.6 °C for the second.

Going from RPLPGALGV to VPNAGRGLV, the thermal melting temperature falls from 59 °C to 58.5 °C.

Compared with HPREPLPPIQ, IPSSHPVSL is higher in thermal melting temperature: 51.3 °C for the first, 56.2 °C for the second.

Compared with HPREPALGP, RPAGPVAVGI is lower in thermal melting temperature: 55.3 °C for the first, 43.3 °C for the second.

First: SPRVQFQSL
Second: RPAEVGGMQL
The thermal melting temperature of the first is higher: 61.7 °C for the first, 59.1 °C for the second.
